About 7,900 targets were measured; listed, in parts, are those with a hit and a random draw of the rest. About 0.6% of all pairs of compound and target were hits.
Columns and labels:
Experiment in all cases: log2 fold change, soluble protein after heating vs DMSO (PISA); higher = thermal stabilisation; K562 cells, 10 uM, 30 min; active = over 0.2 and 3.5 SD of the protein, either way, in both replicates (recomputed)
[1] = compound: NC(=O)Nc1cc(-c2cccc(F)c2)sc1C(=O)N[C@H]1CCCNC1
How it was run: (§1)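 Soluble protein was quantified by TMTpro 16plex LC-MS/MS after channel sums were equalised. It was obtained as the supernatant after 21,000xg for 90 min from pooled aliquots of K562 cells (2×10^6 cells/mL, 10 μM compound, 30 min) heated for 3 min across 48°C-58°C and extracted in PBS with 0.5% NP-40 at 4°C. Thermal stability values are relative to control samples and come from duplicates. They are given as log2 fold changes.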

[2] = compound: NC(=O)c1cnc(N[C@@H]2CCCC[C@@H]2N)nc1Nc1cccc(-n2nccn2)c1
How it was run: as §1

[3] = compound: NC1(c2ccc(-c3nc4ccn5c(=O)[nH]nc5c4cc3-c3ccccc3)cc2)CCC1
How it was run: as §1

[4] = compound: NCC(=O)Nc1ccc(-n2nc(C(F)(F)F)cc2-c2ccc3c(ccc4ccccc43)c2)cc1
How it was run: as §1

entinostat = compound: Nc1ccccc1NC(=O)c1ccc(CNC(=O)OCc2cccnc2)cc1 [entinostat]
How it was run: as §1

vorinostat = compound: O=C(CCCCCCC(=O)Nc1ccccc1)NO [vorinostat]
How it was run: as §1

citarinostat = compound: O=C(CCCCCCNC(=O)c1cnc(N(c2ccccc2)c2ccccc2Cl)nc1)NO [citarinostat]
How it was run: as §1

silmitasertib = compound: O=C(O)c1ccc2c(c1)nc(Nc1cccc(Cl)c1)c1ccncc12 [silmitasertib]
How it was run: as §1

[5] = compound: O=C1NC(=O)C(c2cnc3ccccn23)=C1c1cn2c3c(cc(F)cc13)CN(C(=O)N1CCCCC1)CC2
How it was run: as §1

[6] = compound: c1cc(OCCN2CCCCC2)cc(-c2n[nH]c3ccc(-c4nnc[nH]4)cc23)c1
How it was run: as §1

entospletinib = compound: c1cn2cc(-c3ccc4cn[nH]c4c3)nc(Nc3ccc(N4CCOCC4)cc3)c2n1 [entospletinib]
How it was run: as §1

Measured: log2 fold change

CDC42BPA isoform 6 (UniProt Q5VT25)
Sequence of UniProt Q5VT25 (Q5VT25 whole entry, looked up): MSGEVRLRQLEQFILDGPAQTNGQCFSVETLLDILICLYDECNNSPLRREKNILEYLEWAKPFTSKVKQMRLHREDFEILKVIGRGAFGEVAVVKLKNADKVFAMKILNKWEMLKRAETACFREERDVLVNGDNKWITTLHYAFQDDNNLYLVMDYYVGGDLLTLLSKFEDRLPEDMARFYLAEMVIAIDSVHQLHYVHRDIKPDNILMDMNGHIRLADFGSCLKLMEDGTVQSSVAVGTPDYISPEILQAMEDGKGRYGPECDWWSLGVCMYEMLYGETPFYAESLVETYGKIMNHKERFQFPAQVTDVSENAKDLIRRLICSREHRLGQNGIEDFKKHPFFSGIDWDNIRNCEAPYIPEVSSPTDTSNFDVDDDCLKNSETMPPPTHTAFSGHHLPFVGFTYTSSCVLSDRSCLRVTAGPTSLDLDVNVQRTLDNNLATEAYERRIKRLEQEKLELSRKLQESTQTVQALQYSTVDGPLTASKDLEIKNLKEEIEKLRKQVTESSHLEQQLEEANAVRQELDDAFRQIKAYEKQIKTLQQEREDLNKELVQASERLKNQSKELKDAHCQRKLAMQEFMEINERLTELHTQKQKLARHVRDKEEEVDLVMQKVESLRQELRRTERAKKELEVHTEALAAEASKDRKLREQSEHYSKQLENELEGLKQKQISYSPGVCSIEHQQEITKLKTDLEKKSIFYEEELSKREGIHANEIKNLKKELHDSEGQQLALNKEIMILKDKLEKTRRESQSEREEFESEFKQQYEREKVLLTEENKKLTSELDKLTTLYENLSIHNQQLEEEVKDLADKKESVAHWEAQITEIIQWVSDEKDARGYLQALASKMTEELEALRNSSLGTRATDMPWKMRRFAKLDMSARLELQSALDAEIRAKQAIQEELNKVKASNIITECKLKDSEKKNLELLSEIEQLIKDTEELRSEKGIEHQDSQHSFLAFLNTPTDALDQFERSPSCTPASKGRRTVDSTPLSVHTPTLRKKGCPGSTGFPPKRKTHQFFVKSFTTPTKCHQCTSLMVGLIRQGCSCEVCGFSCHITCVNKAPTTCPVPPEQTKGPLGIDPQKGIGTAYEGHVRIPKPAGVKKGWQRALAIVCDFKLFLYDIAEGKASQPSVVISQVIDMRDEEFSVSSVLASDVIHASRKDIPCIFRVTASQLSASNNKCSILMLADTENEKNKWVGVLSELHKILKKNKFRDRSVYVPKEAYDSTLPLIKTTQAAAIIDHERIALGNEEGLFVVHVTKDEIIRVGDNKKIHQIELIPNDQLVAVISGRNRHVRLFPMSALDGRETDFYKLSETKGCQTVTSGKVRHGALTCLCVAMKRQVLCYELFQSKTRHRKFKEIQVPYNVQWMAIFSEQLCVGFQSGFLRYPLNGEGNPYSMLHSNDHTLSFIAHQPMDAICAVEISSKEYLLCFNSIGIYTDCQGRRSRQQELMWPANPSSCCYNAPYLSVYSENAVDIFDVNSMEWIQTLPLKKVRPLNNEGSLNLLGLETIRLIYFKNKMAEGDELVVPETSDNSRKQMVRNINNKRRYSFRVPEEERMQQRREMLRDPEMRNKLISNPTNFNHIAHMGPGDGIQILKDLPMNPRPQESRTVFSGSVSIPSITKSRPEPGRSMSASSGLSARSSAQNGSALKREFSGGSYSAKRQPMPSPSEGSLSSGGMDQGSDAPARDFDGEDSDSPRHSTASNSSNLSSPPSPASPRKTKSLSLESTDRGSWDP
inactive: [1] -0.325 | [2] -0.334 | [3] -0.06 | [4] -0.003 | entinostat 0.012 | vorinostat 0.051 | citarinostat 0.115 | silmitasertib 0.11 | [5] -0.041 | [6] -0.203 | entospletinib 0.112

CBX5 (UniProt P45973)
inactive: [1] -0.066 | [2] -0.027 | [3] -0.025 | [4] -0.106 | entinostat 0.025 | vorinostat 0.113 | citarinostat 0.041 | silmitasertib -0.016 | [5] -0.073 | [6] -0.021 | entospletinib 0.01

CD81 (UniProt P60033)
inactive: [1] -0.051 | [2] 0.222 | [3] 0.21 | [4] 0.231 | entinostat -0.028 | vorinostat -0.074 | citarinostat 0.065 | silmitasertib 0.052 | [5] 0.066 | [6] -0.166 | entospletinib 0.019

CDKN2AIP (UniProt Q9NXV6)
inactive: [1] 0.003 | [2] 0.044 | [3] -0.018 | [4] -0.026 | entinostat 0.017 | vorinostat 0.027 | citarinostat 0.013 | silmitasertib 0.026 | [5] 0.022 | [6] -0.071 | entospletinib -0.014

CDC42BPB (UniProt Q9Y5S2)
inactive: [1] -0.205 | [2] 0.054 | [3] -0.254 | [4] -0.012 | entinostat 0.155 | vorinostat 0.06 | citarinostat 0.085 | silmitasertib -0.087 | [5] -0.057 | [6] -0.201 | entospletinib -0.245

CPT1A (UniProt P50416)
Sequence of UniProt P50416 (P50416 whole entry, looked up): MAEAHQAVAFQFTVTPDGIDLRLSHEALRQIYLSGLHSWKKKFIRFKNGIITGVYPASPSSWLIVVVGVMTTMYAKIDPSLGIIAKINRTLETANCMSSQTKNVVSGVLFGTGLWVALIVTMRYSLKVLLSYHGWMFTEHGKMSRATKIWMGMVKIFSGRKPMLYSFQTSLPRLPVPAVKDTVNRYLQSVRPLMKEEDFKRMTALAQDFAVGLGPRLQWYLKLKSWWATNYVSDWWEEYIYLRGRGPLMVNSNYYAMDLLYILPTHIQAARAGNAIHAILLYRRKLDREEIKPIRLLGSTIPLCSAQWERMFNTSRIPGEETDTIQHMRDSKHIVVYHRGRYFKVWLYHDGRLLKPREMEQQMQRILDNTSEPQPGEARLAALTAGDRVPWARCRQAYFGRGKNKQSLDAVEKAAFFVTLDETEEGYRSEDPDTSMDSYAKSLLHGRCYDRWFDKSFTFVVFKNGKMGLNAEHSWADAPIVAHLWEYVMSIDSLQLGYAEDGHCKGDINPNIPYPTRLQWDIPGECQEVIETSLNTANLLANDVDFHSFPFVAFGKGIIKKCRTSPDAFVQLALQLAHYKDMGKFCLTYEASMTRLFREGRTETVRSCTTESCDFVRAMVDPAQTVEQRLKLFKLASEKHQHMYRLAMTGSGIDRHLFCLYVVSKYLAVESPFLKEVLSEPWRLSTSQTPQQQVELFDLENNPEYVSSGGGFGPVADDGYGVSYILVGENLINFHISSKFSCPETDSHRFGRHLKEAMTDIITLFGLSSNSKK
inactive: [1] -0.068 | [2] -0.012 | [3] 0.117 | [4] -0.001 | entinostat -0.005 | vorinostat -0.017 | citarinostat 0.053 | silmitasertib 0.037 | [5] -0.014 | [6] 0.071 | entospletinib 0.019

CCDC59 (UniProt Q9P031)
inactive: [1] -0.033 | [2] 0.122 | [3] 0.166 | [4] 0.139 | entinostat -0.149 | vorinostat -0.099 | citarinostat -0.178 | silmitasertib 0.154 | [5] 0.21 | [6] 0.07 | entospletinib 0.002

CLTB (UniProt P09497)
inactive: [1] 0.088 | [2] 0.101 | [3] 0.043 | [4] 0.117 | entinostat -0.076 | vorinostat 0.003 | citarinostat -0.013 | silmitasertib -0.005 | [5] -0.043 | [6] 0.07 | entospletinib -0.025

CNOT1 (UniProt A5YKK6)
inactive: [1] 0 | [2] 0.01 | [3] -0.075 | [4] -0.026 | entinostat 0.024 | vorinostat 0.035 | citarinostat 0.05 | silmitasertib 0.055 | [5] 0.004 | [6] -0.032 | entospletinib 0.014

CHD3 isoform 3 (UniProt Q12873)
Sequence of UniProt Q12873 (Q12873 whole entry, looked up): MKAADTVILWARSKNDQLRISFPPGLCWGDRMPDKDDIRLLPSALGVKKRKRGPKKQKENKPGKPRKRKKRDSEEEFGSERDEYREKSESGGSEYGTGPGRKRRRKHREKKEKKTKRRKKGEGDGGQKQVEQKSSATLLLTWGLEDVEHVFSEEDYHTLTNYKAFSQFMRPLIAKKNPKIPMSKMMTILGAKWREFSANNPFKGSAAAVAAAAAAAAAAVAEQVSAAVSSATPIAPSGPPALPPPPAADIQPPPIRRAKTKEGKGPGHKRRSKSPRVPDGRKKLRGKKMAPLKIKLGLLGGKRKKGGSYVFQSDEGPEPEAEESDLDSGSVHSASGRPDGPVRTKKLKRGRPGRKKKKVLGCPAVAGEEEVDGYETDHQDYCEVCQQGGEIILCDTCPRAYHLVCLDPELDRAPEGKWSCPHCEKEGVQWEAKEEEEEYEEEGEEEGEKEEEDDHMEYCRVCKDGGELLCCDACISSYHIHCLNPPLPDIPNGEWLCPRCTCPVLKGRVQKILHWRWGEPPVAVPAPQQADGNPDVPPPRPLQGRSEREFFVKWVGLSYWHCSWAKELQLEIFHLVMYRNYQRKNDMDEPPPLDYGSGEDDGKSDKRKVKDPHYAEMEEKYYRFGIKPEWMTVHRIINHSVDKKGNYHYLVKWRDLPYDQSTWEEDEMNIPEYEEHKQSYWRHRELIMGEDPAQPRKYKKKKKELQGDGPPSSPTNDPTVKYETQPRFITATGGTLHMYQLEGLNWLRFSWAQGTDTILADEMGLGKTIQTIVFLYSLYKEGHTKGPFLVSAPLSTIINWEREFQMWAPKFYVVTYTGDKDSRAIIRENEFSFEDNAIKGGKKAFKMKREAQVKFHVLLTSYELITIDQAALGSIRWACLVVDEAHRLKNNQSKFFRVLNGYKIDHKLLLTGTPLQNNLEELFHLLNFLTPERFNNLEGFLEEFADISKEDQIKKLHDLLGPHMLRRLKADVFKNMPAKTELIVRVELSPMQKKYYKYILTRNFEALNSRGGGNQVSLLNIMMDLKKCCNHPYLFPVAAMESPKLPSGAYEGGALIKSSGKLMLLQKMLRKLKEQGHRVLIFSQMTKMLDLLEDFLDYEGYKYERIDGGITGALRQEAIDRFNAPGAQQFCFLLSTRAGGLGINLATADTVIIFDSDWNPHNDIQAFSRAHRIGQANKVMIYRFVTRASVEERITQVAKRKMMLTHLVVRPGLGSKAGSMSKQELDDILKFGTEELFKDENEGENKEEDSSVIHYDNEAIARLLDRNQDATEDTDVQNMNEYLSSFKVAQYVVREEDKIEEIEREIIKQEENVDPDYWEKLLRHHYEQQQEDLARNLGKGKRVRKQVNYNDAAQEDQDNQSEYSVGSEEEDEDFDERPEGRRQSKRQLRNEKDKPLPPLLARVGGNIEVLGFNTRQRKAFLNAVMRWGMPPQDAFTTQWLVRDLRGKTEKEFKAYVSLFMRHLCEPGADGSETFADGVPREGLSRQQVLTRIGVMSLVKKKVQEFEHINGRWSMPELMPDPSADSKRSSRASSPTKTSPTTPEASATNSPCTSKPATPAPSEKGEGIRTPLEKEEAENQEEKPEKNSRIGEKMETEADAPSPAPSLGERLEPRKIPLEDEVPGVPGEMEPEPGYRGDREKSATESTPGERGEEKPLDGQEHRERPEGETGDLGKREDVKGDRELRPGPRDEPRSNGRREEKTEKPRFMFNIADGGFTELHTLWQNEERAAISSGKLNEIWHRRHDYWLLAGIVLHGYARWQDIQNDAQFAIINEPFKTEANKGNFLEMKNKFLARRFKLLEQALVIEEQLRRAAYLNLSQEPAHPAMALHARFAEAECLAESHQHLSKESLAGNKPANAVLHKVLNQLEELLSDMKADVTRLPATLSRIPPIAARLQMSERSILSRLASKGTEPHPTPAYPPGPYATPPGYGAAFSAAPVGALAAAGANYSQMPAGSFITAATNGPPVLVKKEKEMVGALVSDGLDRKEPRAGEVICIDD
inactive: [1] 0.023 | [2] -0.152 | [3] -0.113 | [4] -0.013 | entinostat 0.036 | vorinostat 0.101 | citarinostat 0.057 | silmitasertib 0.154 | [5] 0.057 | [6] -0.101 | entospletinib -0.001

CHCHD2 (UniProt Q9Y6H1)
Sequence of UniProt Q9Y6H1 (Q9Y6H1 whole entry, looked up): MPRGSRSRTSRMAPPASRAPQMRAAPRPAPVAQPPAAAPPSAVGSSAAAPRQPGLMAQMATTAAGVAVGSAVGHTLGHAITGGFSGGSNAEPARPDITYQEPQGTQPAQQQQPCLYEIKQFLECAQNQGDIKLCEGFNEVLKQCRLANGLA
inactive: [1] -0.039 | [2] -0.011 | [3] 0.022 | [4] 0.012 | entinostat -0.01 | vorinostat 0.005 | citarinostat 0.018 | silmitasertib 0.009 | [5] -0.13 | [6] -0.008 | entospletinib 0.028

CPQ (UniProt Q9Y646)
Sequence of UniProt Q9Y646 (Q9Y646 whole entry, looked up): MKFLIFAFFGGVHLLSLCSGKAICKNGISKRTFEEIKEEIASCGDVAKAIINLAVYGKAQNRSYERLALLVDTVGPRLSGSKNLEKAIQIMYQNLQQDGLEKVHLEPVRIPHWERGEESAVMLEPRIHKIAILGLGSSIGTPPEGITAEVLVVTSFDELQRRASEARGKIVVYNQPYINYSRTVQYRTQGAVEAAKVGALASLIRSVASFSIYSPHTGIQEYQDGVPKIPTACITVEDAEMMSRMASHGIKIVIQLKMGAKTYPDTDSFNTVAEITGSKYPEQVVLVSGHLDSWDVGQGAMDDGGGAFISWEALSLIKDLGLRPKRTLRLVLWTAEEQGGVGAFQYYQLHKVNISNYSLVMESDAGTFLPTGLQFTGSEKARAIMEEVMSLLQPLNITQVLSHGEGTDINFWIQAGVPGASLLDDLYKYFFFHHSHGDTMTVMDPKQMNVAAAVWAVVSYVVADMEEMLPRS
inactive: [1] 0.083 | [2] -0.01 | [3] -0.011 | [4] 0.072 | entinostat 0.012 | vorinostat -0.043 | citarinostat 0.038 | silmitasertib -0.004 | [5] 0.03 | [6] 0.009 | entospletinib 0.011
